According to PubChem BioAssay (NCI):
About 79,000 compounds went through this panel and 15% of them were active in at least one assay; those are over-represented in the sample as a whole. Activity calls are given as the source filed them. No stated cut-off is given here; in the data, active means growth inhibition above about 70%; inactive means the rest. Where a SMILES comes first, the peptide text is derived from it. The star is where a group is joined. Myristoyl = CCCCCCCCCCCCCC(=O)*

Assay: NCI Yeast Anticancer Drug Screen. Data for the mlh1 rad18 strain (AID 175)
Conditions: S. cerevisiae mlh1 rad18 strain growth inhibition; at 50.0 µM; stronger effect = higher value
How it was run: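 Genetically defined yeast (DNA repair-deficient) exposed to compounds; growth inhibition determined relative to vehicle.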

Row | SMILES | growth inhibition
1 | COc1ccc(-c2cc(O)cc(C)c2N)c(OC)c1OC | 17.4% (inactive)
2 | CCCOc1ncnc2nc[nH]c12 | 19.7% (inactive)
3 | CCCCCCCCCCCCCC(=O)NCC(=O)NC(CO)C(=O)NC(CO)C(=O)NC(CCCCN)C(=O)NC(CO)C(=O)NC(CCCCN)C(=O)N1CCCC1C(=O)NC(CCCCN)C(=O)NC(CC(=O)O)C(N)=O (centres undefined) (Myristoyl-GSSKSKPKD-NH2; configuration not given here) | 14% (inactive)
4 | CS(=O)(=O)Nc1ccc(C(=O)CCN2CCCCCC2)cc1 | -23.1% (inactive)
5 | CC(C)(C)[C@@H]1NC(=O)CN1C(=O)OCc1ccccc1 | -11.1% (inactive)
6 | CC(C)(C)c1ccc(C(O)(c2ccc(C(C)(C)C)cc2)c2ccc(C(C)(C)C)cc2)cc1 | -34.3% (inactive)
7 | Clc1cccc(-c2nc3cccc4c3n2Cc2ncccc2-4)c1 | -44.4% (inactive)
8 | CC(=N\N=C(N)N)/C(N=Nc1ccc(S(N)(=O)=O)cc1)=N\N=C(N)N | 21.3% (inactive)
9 | O=C(O)c1ccccn1 | 30% (inactive)
10 | O=C1C=C(Nc2ccc(Cl)cc2Cl)c2ccccc2C1=O | 37.5% (inactive)
11 | CC(O)/C=C/C(CCC(C)CO)C(C)C (centres undefined) | -16% (inactive)
12 | Cc1ccc(S(=O)(=O)OCC2CC=CCC2COC(=O)c2ccc([N+](=O)[O-])cc2)cc1 (centres undefined) | 6.4% (inactive)
13 | C1=CC(c2ccccc2)=C(c2ccccc2)C(c2ccccc2)C(c2ccccc2)=C1 (centres undefined) | 11.8% (inactive)
14 | COc1ccc(-c2cc(N)c3c(c2O)C(=O)c2c(N)ccc(O)c2C3=O)cc1 | 9.25% (inactive)
